Measured values reported in PubChem BioAssay (Tox21).
Values joined by “and” are separate entries in the source; they are usually repeats but may differ in a detail not shown here. Equal values may be shown once. Inconclusive results are not listed. Active and inactive are the calls of the source. Unless noted, calls follow the shape of the dose curve; as a rule, active = well fitted curve in the direction sought with a large enough effect in the repeat runs; inconclusive = weak or mixed curves; inactive = no such curve, though single readings can be large; an effect the other way counts as inactive or inconclusive.

What was measured:
[1] = qHTS assay to identify aromatase inhibitors - cell viability counter screen (AID 743084);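 also: cells stimulated with testosterone during compound exposure; nearly all actives have a fitted effect of over 55% in size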
[2] = molecular target: Aryl hydrocarbon receptor (Homo sapiens) (UniProt P35869); test: qHTS assay to identify small molecule that activate the aryl hydrocarbon receptor (AhR) signaling pathway (AID 743085); also: nearly all actives have a fitted effect of over 15% in size; also: potency is read from the fitted curve at half-maximal effect;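 as to activation: HG2L7.5c1 human HepG2 liver cells with stably integrated DRE-driven firefly reporter; series mostly up to about 70 µM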
Sequence of Aryl hydrocarbon receptor (Homo sapiens) (P35869 whole entry, looked up): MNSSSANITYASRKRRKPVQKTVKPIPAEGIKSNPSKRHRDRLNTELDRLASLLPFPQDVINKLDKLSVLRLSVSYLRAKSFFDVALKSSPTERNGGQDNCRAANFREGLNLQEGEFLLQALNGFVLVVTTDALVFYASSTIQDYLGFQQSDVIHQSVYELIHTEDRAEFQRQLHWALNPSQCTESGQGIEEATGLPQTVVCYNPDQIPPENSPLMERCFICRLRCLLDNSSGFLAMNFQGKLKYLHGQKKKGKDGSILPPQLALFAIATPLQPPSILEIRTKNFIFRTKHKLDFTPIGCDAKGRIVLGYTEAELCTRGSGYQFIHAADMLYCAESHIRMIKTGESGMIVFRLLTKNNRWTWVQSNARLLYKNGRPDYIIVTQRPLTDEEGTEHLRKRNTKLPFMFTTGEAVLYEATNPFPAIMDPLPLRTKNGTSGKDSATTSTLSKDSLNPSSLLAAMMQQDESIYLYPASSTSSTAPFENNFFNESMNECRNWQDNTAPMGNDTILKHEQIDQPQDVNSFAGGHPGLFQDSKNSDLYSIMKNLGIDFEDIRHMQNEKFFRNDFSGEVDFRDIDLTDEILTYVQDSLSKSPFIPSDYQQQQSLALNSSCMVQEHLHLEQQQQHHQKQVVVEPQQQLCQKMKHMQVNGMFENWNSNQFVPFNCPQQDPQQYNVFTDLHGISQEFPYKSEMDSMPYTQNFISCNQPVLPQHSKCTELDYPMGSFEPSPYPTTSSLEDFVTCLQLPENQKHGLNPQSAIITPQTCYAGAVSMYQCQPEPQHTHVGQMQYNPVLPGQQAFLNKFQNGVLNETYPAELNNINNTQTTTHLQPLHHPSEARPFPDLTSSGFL
In short: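 AhR agonist activity is inferred from enhanced light output of a DRE-controlled firefly luciferase reporter in HepG2 cells, measured with ONE-Glo following 24 h treatment at 37C.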

[3] = qHTS assay to identify small molecule that activate the aryl hydrocarbon receptor (AhR) signaling pathway - cell viability counter screen (AID 743086);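 also: HepG2 liver cells carrying the AhR DRE luciferase reporter; series mostly up to about 70 µM; nearly all actives have a fitted effect of over 45% in size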
In short: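 Cytotoxicity counter screen: CellTiter-Fluor signal (30 min, 37 C) in 4000 HepG2 cells/well carrying the DRE-luciferase reporter, following 24 h compound exposure at 37 C.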

[4] = molecular target: Peroxisome proliferator-activated receptor gamma (Homo sapiens) (UniProt P37231); test: qHTS assay to identify small molecule agonists of the peroxisome proliferator-activated receptor gamma (PPARg) signaling pathway (AID 743094; active = well fitted activation curve with a large enough effect in the signal ratio in the repeat runs, not every such curve was filed as active; the % refers to the signal ratio)
Sequence of Peroxisome proliferator-activated receptor gamma (Homo sapiens) (P37231 whole entry, looked up): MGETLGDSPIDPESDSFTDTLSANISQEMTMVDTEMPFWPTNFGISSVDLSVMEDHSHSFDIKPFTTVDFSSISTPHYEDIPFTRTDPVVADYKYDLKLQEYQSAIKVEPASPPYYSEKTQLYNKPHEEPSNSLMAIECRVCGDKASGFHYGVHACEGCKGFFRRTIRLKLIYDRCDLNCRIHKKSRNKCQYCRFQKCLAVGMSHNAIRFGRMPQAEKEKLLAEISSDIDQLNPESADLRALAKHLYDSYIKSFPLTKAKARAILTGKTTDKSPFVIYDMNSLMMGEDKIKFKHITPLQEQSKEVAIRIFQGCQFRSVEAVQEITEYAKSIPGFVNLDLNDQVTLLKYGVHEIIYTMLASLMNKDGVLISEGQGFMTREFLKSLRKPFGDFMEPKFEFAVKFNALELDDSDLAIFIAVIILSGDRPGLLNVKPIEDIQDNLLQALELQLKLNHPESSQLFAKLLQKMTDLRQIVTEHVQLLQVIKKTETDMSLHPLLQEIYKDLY
In short: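 HEK293H PPARg-bla cells, 5 h settle at 37C/5% CO2; compound (DMSO) 17 h, 37C; B/G FRET substrate 1 h RT; fluorescence intensity read-out. qHTS format.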

[5] = qHTS assay to identify small molecule antagonists of the peroxisome proliferator-activated receptor gamma (PPARg) signaling pathway - cell viability counter screen (AID 743194); also: nearly all actives have a fitted effect of over 55% in size
In short: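 Viability was measured as CellTiter-Glo luminescence in GeneBLAzer PPARg UAS-bla HEK293H cells. These cells had been exposed 17 h at 37 C to compounds together with rosiglitazone at 50 nM final, with the beta-lactamase readout taken in the same wells.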

[6] = qHTS assay for small molecule agonists of the antioxidant response element (ARE) signaling pathway (AID 743202; active = well fitted activation curve with a large enough effect in the signal ratio in the repeat runs, not every such curve was filed as active; the % refers to the signal ratio)
In short: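 Beta-lactamase reporter activity, read as fluorescence intensity, reflects ARE/Nrf2 pathway induction in HepG2 cells after 16 h compound exposure at 37 C; substrate loading was 2 h at room temperature.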

[7] = qHTS assay for small molecule agonists of the antioxidant response element (ARE) signaling pathway - cell viability counter screen (AID 743203; calls by dose curve; also: nearly all actives have a fitted effect of over 55% in size)
In short: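 Luminescence read-out (CellTiter-Glo, 30 min at room temperature) measured cell viability in the same wells as the ARE beta-lactamase reporter. HepG2 ARE-bla cells were treated with compounds for 16 hrs at 37C/5% CO2.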

[8] = qHTS assay for small molecule activators of the heat shock response signaling pathway - cell viability counter screen (AID 743209); also: nearly all actives have a fitted effect of over 50% in size
In short: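 HSE-bla HeLa; 1500 cells/well; overnight 37 C, 5% CO2; compound 5 h 37 C; LiveBLAzer B/G substrate 2.5 h RT; CellTiter-Glo 30 min RT; luminescence.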

[9] = qHTS assay for small molecule activators of the heat shock response signaling pathway (AID 743210; active = well fitted activation curve with a large enough effect in the signal ratio in the repeat runs, with a control signal flat, not every such curve was filed as active; the % refers to the signal ratio;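 also: HeLa cells with beta-lactamase reporter driven by heat shock elements; series mostly up to about 63 µM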)
In short: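 Fluorescence from a cleaved B/G FRET substrate (2.5 h, room temp) reports HSE-driven beta-lactamase in HeLa cells treated 5 h at 37 C with DMSO-dissolved compounds.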

[10] = qHTS assay to identify small molecule agonists of the peroxisome proliferator-activated receptor delta (PPARd) signaling pathway - cell viability counter screen (AID 743211); also: nearly all actives have a fitted effect of over 55% in size
In short: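 qHTS cell viability: PPARd-bla HEK293H; 17 h cpd, 37C; CellTiter-Glo, luminescence at 30 min RT.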

[11] = molecular target: Peroxisome proliferator-activated receptor delta (Homo sapiens) (UniProt Q03181); test: qHTS assay to identify small molecule agonists of the peroxisome proliferator-activated receptor delta (PPARd) signaling pathway (AID 743212; calls by dose curve)
Sequence of Peroxisome proliferator-activated receptor delta (Homo sapiens) (Q03181 whole entry, looked up): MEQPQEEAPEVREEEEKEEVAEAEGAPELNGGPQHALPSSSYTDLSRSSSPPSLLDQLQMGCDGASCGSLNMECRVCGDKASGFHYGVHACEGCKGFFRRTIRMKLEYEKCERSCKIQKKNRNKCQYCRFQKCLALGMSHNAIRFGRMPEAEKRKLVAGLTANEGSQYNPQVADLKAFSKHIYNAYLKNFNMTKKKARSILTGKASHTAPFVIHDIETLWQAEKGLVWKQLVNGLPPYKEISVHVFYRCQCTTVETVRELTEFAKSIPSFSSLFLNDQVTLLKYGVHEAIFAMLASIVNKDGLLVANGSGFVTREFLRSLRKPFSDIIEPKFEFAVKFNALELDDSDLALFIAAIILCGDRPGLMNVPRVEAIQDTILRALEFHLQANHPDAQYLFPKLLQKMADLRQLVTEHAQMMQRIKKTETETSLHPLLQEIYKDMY
In short: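 Steps: seed PPARd-bla HEK293H cells; incubate 5 h, 37 C, 5% CO2; add compounds in DMSO; incubate, 37 C; add LiveBLAzer B/G FRET substrate; hold 2 h at room temperature; measure fluorescence.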

[12] = qHTS assay to identify small molecule antagonists of the peroxisome proliferator-activated receptor delta (PPARd) signaling pathway - cell viability counter screen (AID 743213); also: nearly all actives have a fitted effect of over 50% in size
In short: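 PPARd-bla HEK293H cells (3000/well) got compound plus 300 nM L165041 agonist for 17 h at 37 C. Viability in the same wells came from CellTiter-Glo luminescence after 30 min at room temperature.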

[13] = qHTS assay to identify small molecule agonists of the farnesoid-X-receptor (FXR) signaling pathway - cell viability counter screen (AID 743218); also: nearly all actives have a fitted effect of over 45% in size
In short: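 Luminescence from CellTiter-Glo, read after 30 min at RT, reports viability of GeneBLAzer FXR-UAS-bla HEK 293T cells treated 16 h with compounds in the wells used for the beta-lactamase reporter.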

[14] = qHTS assay to identify small molecule antagonists of the farnesoid-X-receptor (FXR) signaling pathway - cell viability counter screen (AID 743221; active = well fitted cell-killing curve with a large enough effect in the repeat runs, not every such curve was filed as active; also: nearly all actives have a fitted effect of over 50% in size)
In short: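 After a 5 h settling period, FXR-bla HEK 293T cells receive compound and chenodeoxycholic acid (50 uM final) and incubate 16 h at 37 C; CellTiter-Glo luminescence, read after 30 min at room temperature, reports cell viability.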

[15] = molecular target: Peroxisome proliferator-activated receptor delta (Homo sapiens) (UniProt Q03181); test: qHTS assay to identify small molecule antagonists of the peroxisome proliferator-activated receptor delta (PPARd) signaling pathway (AID 743215; active = well fitted inhibition curve with a large enough effect in the signal ratio in the repeat runs, not every such curve was filed as active; the % refers to the signal ratio;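 also: cells stimulated with agonist L165041 at 300 nM final during compound exposure; series mostly up to about 62 µM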)
In short: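 HEK293H GeneBLAzer PPARd UAS-bla reporter cells; cpd + L165041 300 nM final, 17 h 37 C; LiveBLAzer B/G FRET substrate 2 h RT; fluorescence intensity read-out. Antagonist mode.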

[16] = molecular target: Vitamin D3 receptor (Homo sapiens) (UniProt P11473); test: qHTS assay to identify small molecule agonists of the vitamin D receptor (VDR) signaling pathway (AID 743222; calls by dose curve)
Sequence of Vitamin D3 receptor (Homo sapiens) (P11473 whole entry, looked up): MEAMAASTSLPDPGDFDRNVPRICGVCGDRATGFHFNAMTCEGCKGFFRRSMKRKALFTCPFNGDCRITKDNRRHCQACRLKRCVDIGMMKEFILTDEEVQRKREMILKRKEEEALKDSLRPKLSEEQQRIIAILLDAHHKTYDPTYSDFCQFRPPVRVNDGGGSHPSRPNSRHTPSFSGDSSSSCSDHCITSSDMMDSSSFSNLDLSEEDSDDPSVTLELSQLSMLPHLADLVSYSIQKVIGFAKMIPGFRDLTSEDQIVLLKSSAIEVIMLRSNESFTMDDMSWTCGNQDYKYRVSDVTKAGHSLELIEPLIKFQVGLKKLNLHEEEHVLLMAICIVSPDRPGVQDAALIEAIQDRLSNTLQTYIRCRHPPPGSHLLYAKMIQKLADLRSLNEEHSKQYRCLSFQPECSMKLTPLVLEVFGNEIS
In short: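 Beta-lactamase reporter readout (LiveBLAzer B/G FRET, 2 h RT) in VDR-bla cells after 16 h compound treatment at 37C, 5% CO2; cells pre-incubated 4 h before pin transfer of DMSO solutions.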

[17] = molecular target: Vitamin D3 receptor (Homo sapiens) (UniProt P11473); test: qHTS assay to identify small molecule antagonists of the vitamin D receptor (VDR) signaling pathway (AID 743223; active = well fitted inhibition curve with a large enough effect in the signal ratio in the repeat runs, not every such curve was filed as active; the % refers to the signal ratio)
In short: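 Reporter line VDR-bla; stimulus 1alpha,25-(OH)2 vitamin D3, 3 nM final; compound co-addition, 16 h 37C/5% CO2; LiveBLAzer B/G substrate 2 h RT; fluorescence intensity.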

[18] = molecular target: Peroxisome proliferator-activated receptor gamma (Homo sapiens) (UniProt P37231); test: qHTS assay to identify small molecule antagonists of the peroxisome proliferator-activated receptor gamma (PPARg) signaling pathway (AID 743191; calls by dose curve; also: series mostly up to about 63 µM; nearly all actives have a fitted effect of over 30% in size)
In short: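 Beta-lactamase reporter under UAS control in HEK293H PPARg-bla cells; compound treatment 17 h at 37C. Read-out: fluorescence intensity after 1 h room-temperature incubation with LiveBLAzer B/G FRET substrate.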

[19] = molecular target: Bile acid receptor (Homo sapiens) (UniProt Q96RI1); test: qHTS assay to identify small molecule antagonists of the farnesoid-X-receptor (FXR) signaling pathway (AID 743217; active = well fitted inhibition curve with a large enough effect in the signal ratio in the repeat runs, not every such curve was filed as active; the % refers to the signal ratio)
Sequence of Bile acid receptor (Homo sapiens) (Q96RI1 whole entry, looked up): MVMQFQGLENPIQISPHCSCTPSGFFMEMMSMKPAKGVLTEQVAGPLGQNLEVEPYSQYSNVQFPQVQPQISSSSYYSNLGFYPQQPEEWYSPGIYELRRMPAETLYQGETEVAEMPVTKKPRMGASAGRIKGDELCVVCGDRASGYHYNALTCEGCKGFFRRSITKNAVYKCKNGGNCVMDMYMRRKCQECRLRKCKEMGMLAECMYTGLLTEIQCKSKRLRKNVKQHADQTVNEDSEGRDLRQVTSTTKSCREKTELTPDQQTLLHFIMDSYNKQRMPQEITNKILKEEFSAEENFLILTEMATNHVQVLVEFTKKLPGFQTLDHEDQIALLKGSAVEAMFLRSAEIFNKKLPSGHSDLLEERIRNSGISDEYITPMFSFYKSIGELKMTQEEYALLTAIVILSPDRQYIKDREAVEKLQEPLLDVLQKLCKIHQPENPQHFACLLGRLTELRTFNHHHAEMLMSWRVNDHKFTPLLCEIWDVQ
In short: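 Read-out: beta-lactamase FRET fluorescence (LiveBLAzer B/G substrate, 2 h, room temperature) in GeneBLAzer FXR-UAS-bla HEK 293T cells. Compounds were co-dosed with 50 uM chenodeoxycholic acid (final) and incubated 16 h at 37 °C.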

[20] = molecular target: Bile acid receptor (Homo sapiens) (UniProt Q96RI1); test: qHTS assay to identify small molecule agonists of the farnesoid-X-receptor (FXR) signaling pathway (AID 743220; active = well fitted activation curve with a large enough effect in the signal ratio in the repeat runs, not every such curve was filed as active; the % refers to the signal ratio)
In short: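 FXR-UAS-bla HEK 293T cells carrying a UAS-driven beta-lactamase reporter were plated for 5 h at 37C/5% CO2, then exposed to DMSO-dissolved Tox21 10K compounds for 16 h at 37C. A LiveBLAzer B/G FRET substrate was loaded for 2 h at room temperature before fluorescence reading.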

Measured: Potency

CCC/C=C/C=O
not listed: [15] | [16] | [17] | [18] | [19] | [20]
inactive: all other assays above

CCCCCCC(C)O (centres undefined)
not listed: [18] | [19] | [20]
inactive: all other assays above

OC[C@H]1O[C@@H]2O[C@H]3[C@H](O)[C@@H](O)[C@@H](O[C@H]4[C@H](O)[C@@H](O)[C@@H](O[C@H]5[C@H](O)[C@@H](O)[C@@H](O[C@H]6[C@H](O)[C@@H](O)[C@@H](O[C@H]7[C@H](O)[C@@H](O)[C@@H](O[C@H]1[C@H](O)[C@H]2O)O[C@@H]7CO)O[C@@H]6CO)O[C@@H]5CO)O[C@@H]4CO)O[C@@H]3CO
not listed: [11] | [14] | [15] | [18] | [19] | [20]
inactive: all other assays above

CNC[C@H](O)c1ccc(O)c(O)c1
not listed: [9] | [11] | [13] | [15] | [19] | [20]
inactive: all other assays above

Brc1nc2ccccc2s1
active: [2] 30.5 µM and 13.7 µM
not listed: [6] | [9] | [17]
inactive: all other assays above

c1ccc2c(c1)[nH]c1ccccc12
not listed: [16] | [17] | [19] | [20]
inactive: all other assays above

FC(F)(F)C(Cl)Br (centres undefined)
not listed: [16] | [17] | [19] | [20]
inactive: all other assays above

C=C[Si](OCCOC)(OCCOC)OCCOC
not listed: [14] | [18]
inactive: all other assays above

CN(C)C
not listed: [11] | [14] | [15] | [17] | [18] | [19] | [20]
inactive: all other assays above

O=C1CCc2ccccc2O1
not listed: [9] | [14] | [19] | [20]
inactive: all other assays above

[Na+]
not listed: [14] | [16] | [17] | [18] | [19] | [20]
inactive: all other assays above

Cc1ccc(C(C)(C)C)cc1
not listed: [9] | [18] | [19] | [20]
inactive: all other assays above

CC(C)[N+](C)(CCOC(=O)C1c2ccccc2Oc2ccccc21)C(C)C
not listed: [18]
inactive: all other assays above

CCCOCCO
not listed: [11] | [14] | [15] | [18]
inactive: all other assays above

Oc1c(Cl)ccc(Cl)c1Cl
not listed: [6]
inactive: all other assays above

COc1cc([C@H]2Oc3cc([C@H]4Oc5cc(O)cc(O)c5C(=O)[C@@H]4O)ccc3O[C@@H]2CO)ccc1O
not listed: [6] | [9] | [11] | [14] | [15] | [16] | [17]
inactive: all other assays above

CC(=O)Nc1ccc2c(c1)Cc1cc(NC(C)=O)ccc1-2
not listed: [9] | [19] | [20]
inactive: all other assays above
